This note sets out measurements from PubChem BioAssay AID651774 (Broad Institute, 2012).

Molecules are shown by their SMILES. Entries with a potency or affinity are not part of this list. Activity calls are given as the source filed them. No rule for the calls is given here.

This experiment in a line: cytotoxicity in HeLa cells, dose response, cytotoxicity control, cell-based, 24 h, dry powder (AID 651774).

`O=C(Cc1ccc(F)cc1)NC1CCCC1`: the compound was called inactive.
Under `O=C(Cc1ccccc1F)NC1CCCC1` stands “inactive”.
Under `CCn1nnnc1NCc1ccc(N2CCCC2)cc1` stands “inactive”.
For `N#Cc1ccc(CC(=O)NC2CCCC2)cc1`, the outcome was inactive.
As for `O=C(Nc1nnc(-c2ccc3c(c2)OCCO3)o1)C1CCCCC1`, the result was inactive.
Under `O=C(Cc1cccc(F)c1)NC1CCCC1` stands “inactive”; under `Cc1ccc2cc3c(NC(=O)c4ccco4)nn(C)c3nc2c1`, “inactive”.
Under `Cc1ccccc1CC(=O)NC1CCCC1` stands “inactive”; under `CS(=O)(=O)c1cccc(CC(=O)NC2CCCC2)c1`, “inactive”.
Under `O=C(Cc1cccc(C(F)(F)F)c1)NC1CCCC1` stands “inactive”.
Turning to `O=C(NC1CCCC1)Oc1ccc(-c2ccccc2)cc1`, the compound was classed as inactive.
Under `CCn1nnc(NCc2ccc(C(F)(F)F)cc2)n1` stands “inactive”.
For the compound `O=C(Cc1cccc(-c2ccccc2)c1)NC1CCCC1`, the call was inactive.
Under `CC(C)c1ccc(CNc2nnn(C)n2)cc1` stands “inactive”; under `O=C(Cc1cccc(OC(F)(F)F)c1)NC1CCCC1`, “inactive”; under `O=C(O)Cc1ccc(-c2ccccc2)cc1`, “inactive”.
Under `O=C(Cc1ccc(-c2ccccc2)cc1)NCC1CCCC1` stands “inactive”; under `O=C(Cc1cccnc1)NC1CCCC1`, “inactive”.
For `c1ccc(CNc2nn[nH]n2)cc1`, the result was inactive.
Turning to `O=C(Cc1ccc(-c2cccnc2)cc1)NC1CCCC1`, the compound was called inactive.
Under `COc1ccc(CC(=O)NC2CCCC2)cc1` stands “inactive”; under `O=C(Cc1ccc2ccccc2c1)NC1CCCC1`, “inactive”; under `O=C(Cc1ccc(-c2ccccc2)cc1)N1CCCCC1`, “inactive”.
Under `O=C(Cc1ccc(-c2ccccc2)cc1)N1CCC1` stands “inactive”; under `O=C(Cc1ccc(C(F)(F)F)cc1)NC1CCCC1`, “inactive”.
Under `c1cc(N2CCCC2)ccc1CNc1nn[nH]n1` stands “inactive”.
As for `CCn1nnc(NCc2ccccc2)n1`, the compound was classed as inactive.
Under `CCNC(=O)Cc1ccc(-c2ccccc2)cc1` stands “inactive”.
